Source: PubChem (National Center for Advancing Translational Sciences (NCATS))
Sampled rows, rich in hits. Any-hit rate of the full collection: about 18%.
RORgamma inh: inhibitors of mouse ROR gamma transcriptional activity | Potency, µM (titrated, usually from 53.6 µM), actives largely listed as inhibitors | P51450 | Drosophila S2 Gal4-RORgamma UAS-luciferase reporter, 20 h | hit rate 5.4% among 310,000; also: nearly all actives have a fitted effect of over 60% in size
Target sequence (P51450 whole entry, looked up, the tested form may be a part): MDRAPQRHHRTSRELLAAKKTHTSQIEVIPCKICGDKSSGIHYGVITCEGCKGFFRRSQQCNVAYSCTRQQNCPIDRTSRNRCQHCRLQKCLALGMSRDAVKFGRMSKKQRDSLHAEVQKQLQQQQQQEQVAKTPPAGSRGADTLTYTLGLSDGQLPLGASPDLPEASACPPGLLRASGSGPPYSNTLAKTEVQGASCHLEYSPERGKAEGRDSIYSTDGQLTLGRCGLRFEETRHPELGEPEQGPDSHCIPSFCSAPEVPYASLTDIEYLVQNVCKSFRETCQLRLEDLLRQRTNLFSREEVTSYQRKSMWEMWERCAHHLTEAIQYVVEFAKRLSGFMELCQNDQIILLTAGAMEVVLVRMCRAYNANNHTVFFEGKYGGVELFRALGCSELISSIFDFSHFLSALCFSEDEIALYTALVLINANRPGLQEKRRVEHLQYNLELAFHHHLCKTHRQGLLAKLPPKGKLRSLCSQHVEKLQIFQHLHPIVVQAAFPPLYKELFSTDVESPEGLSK
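Luminescence from a UAS-regulated Photinus luciferase reporter in stably transfected Drosophila Schneider cells is measured; decreased signal marks ROR gamma inhibition. Fusion expression is induced by 700 uM copper sulfate for 20 hr.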
IL1B secr inh: blocks inflammasome-driven IL-1 beta release | THP-1 LPS/ATP IL-1B secretion, AlphaLISA, 16 h; active compounds read low | activity change, % at 57.5 µM | hit rate 4.7% among 360,000; in the data active = activity change below about -50%; inconclusive = mostly about -30% to -49%
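Secreted IL-1B measured by AlphaLISA bead assay after 16 h compound exposure of THP-1 cells; compounds (final up to 57.5 uM) added 1 h before LPS (250 ng/mL) and ATP (1.25 mM) stimulation; lower signal means less secretion.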
DT40 TDP1 no CPT: qHTS for Inhibitors of human tyrosyl-DNA phosphodiesterase 1 (TDP1): qHTS in cells in absence of CPT. hit rate 15% among 420,000. Potency, µM (series often up to 46.2 µM), usual class: inhibitors. DT40 Tdp1-/- hTDP1 cells, no CPT, ATP luminescence, 48 h; also: nearly all actives have a fitted effect of over 55% in size
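Chicken DT40 Tdp1-/- cells stably complemented with human TDP1 were seeded at 400 cells/well with DMSO in place of 20 nM camptothecin. After compound pinning, cells grew at least 48 hr at 37 °C; viability read by CellTiter-Glo luminescence.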
DT40 TDP1 CPT: DT40-hTDP1 cell growth loss with CPT; chicken DT40 Tdp1-/-;hTDP1 cells + 20 nM CPT, ATP luminescence, 48 h; Potency, µM (titrated, usually from 46.2 µM), usual class: inhibitors; hit rate 12% among 420,000; also: nearly all actives have a fitted effect of over 55% in size
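Chicken DT40 Tdp1-/- cells complemented with human TDP1, 400 cells/well, exposed to compounds plus 20 nM camptothecin for at least 48 h at 37 C; viability read as ATP content by CellTiter-Glo luminescence.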
Gal4-VP16 FLuc: counter-screen for ROR gamma inhibitors: Gal4-VP16 reporter; Drosophila S2 Gal4-VP16 UAS-luciferase, luminescence, 20 h; Potency, µM (titrated, usually from 53.6 µM), usual class: inhibitors; hit rate 3.5% among 310,000; AID 2546;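 also: Gal4-VP16 expression switched on by copper sulfate through the metallothionein promoter; nearly all actives have a fitted effect of over 50% in size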
LDHA block: LDHA (human) enzyme inhibition; P00338; hit rate 0.15% among 480,000; activity change, % (values are at about 110 or 230 µM); AID 1347041; purified LDHA, NADH/diaphorase-resazurin fluorescence; active compounds read low; in the data active = activity change below about -30%; inconclusive = mostly about -25% to -30%
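Enzyme activity of human lactate dehydrogenase 5 (2 nM; 0.06 mM NADH, 0.2 mM pyruvate, 5 min, RT) is measured via a resazurin/diaphorase fluorescence readout of residual NADH.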
Hits are given with their value; 0 = inactive; ? = inconclusive; - = no result given. Unless noted, calls follow the shape of the dose curve; as a rule, active = well fitted curve in the direction sought with a large enough effect; inconclusive = small, poorly fitted or top-dose-only effect, or another doubt; inactive = no such curve, though single readings can be large; an effect the other way counts as inactive or inconclusive.

SMILES	RORgamma inh	IL1B secr inh	DT40 TDP1 no CPT	DT40 TDP1 CPT	Gal4-VP16 FLuc	LDHA block
COc1cccc(C(=O)OCCOc2ccccc2Cl)c1O	-	-	-	-	-	0
CC(=O)N1CCC(N(Cc2ccc(C)o2)C(=O)Nc2ccccc2F)CC1	-	-	0	0	-	0
CCc1ccc(CNC(=O)c2ccc3c(c2)nc2n3CCC(C)C2)cc1 (stereo unspecified)	-	-	?	0	-	0
COc1cc(CNCc2cccc3ccccc23)cc(OC)c1	0	0	?	?	0	0
COC(=O)c1c(N)c(-c2nc3ccccc3s2)nn1-c1ccccc1	-	-	-	-	-	0
CC(C)C1/C(=N/O)CC(c2ccccc2)NC1c1ccccc1 (stereo unspecified)	0	0	20.6µM	16.4µM	0	0
O=C(NN=C1CCCC1)c1ccc([N+](=O)[O-])cc1	11µM	0	0	0	0	0
Cc1ccc(-n2ncc3c(N4CCN(Cc5ccccc5)CC4)ncnc32)cc1Cl	-	-	9.2µM	8.2µM	-	0
CCOc1ccccc1-c1nnc(SCC(=O)Nc2ccc3c(c2)OC2(CCCCC2)O3)o1	-	-	-	-	-	0
CCCCNC(=S)N/N=C/c1ccccc1F	2.51µM	0	14.6µM	?	3.16µM	0
O=C(N/N=C/c1c[nH]c2ccccc12)C1CC1(c1ccccc1)c1ccccc1 (stereo unspecified)	?	?	?	?	?	0
CCOP1(=O)C=C(Sc2ccc([N+](=O)[O-])cc2[N+](=O)[O-])C(C)(C)O1 (stereo unspecified)	-	0	0	0	-	0
C=CCn1c(SCc2nc3cc(C(=O)OC)ccc3c(=O)[nH]2)nc2sc(CC)cc2c1=O	0	0	18µM	?	0	0
COc1ccc2cc(CN(C)C(=O)CN3C(=O)NC4(CCCC4)C3=O)ccc2c1	-	0	23µM	?	-	0
CC(C)C(CO)N1CCN(Cc2ccccc2)CCC1=O (stereo unspecified)	0	0	0	0	0	0
Cc1cccc(OCc2nc3c(C)cccc3[nH]2)c1	-	-	-	-	-	0
O=C(Cc1cccc2cccnc12)NCc1ccccc1	-	-	-	-	-	0
COc1cc(/C=N/NC(=O)CNc2cccc(C(F)(F)F)c2)ccc1OC(=O)c1ccccc1F	-	-	-	-	-	-32.2
CCc1c(C(=O)NNC(=S)NCc2ccccc2)csc1C	6.31µM	0	?	0	0	0
COc1ccc(CN2CC3=C(C2=O)C(c2ccccc2C)NC(=O)N3)cc1 (stereo unspecified)	-	-	-	-	-	0
COc1ccc(-c2noc(CCC(=O)N3CCN(c4cccc(C(F)(F)F)c4)CC3)n2)cc1	?	?	23µM	?	?	0
CCOC(=O)c1scc(-c2ccc(C)cc2)c1S(=O)(=O)N1CCN(c2ccccc2)CC1	-	-	8.2µM	13µM	-	0
COc1ccc(C(=O)OCc2ccc(Cl)cc2)c(OC)c1OC	-	-	-	-	-	0
CC(C)c1ccc(NC(=O)Nc2nc(C(N)c3ccccc3)cs2)cc1 (stereo unspecified)	-	-94.2	23.1µM	?	-	0
CN1CCN(C(=S)c2cn(Cc3ccc(Br)cc3)c3ccccc23)CC1	25µM	0	?	21µM	0	0
SMILES	RORgamma inh	IL1B secr inh	DT40 TDP1 no CPT	DT40 TDP1 CPT	Gal4-VP16 FLuc	LDHA block
COc1cccc2cc(C(=O)NC3CCC(C)CC3)c(=O)oc12 (stereo unspecified)	-	-	-	-	-	0
COc1ccc(-c2csc(Nc3ccc(C)cn3)n2)cc1	0	-67	0	0	0	0
COc1ccc(NC(=O)COc2ccc(Cl)cc2Cl)c2cccnc12	-	-	-	-	-	0
Cc1ccccc1-n1nnnc1C1(NC2CCCCC2)CCCC1	-	-	-	-	-	0
C/C(=N\OCc1nc2ccccc2c(=O)n1/N=C/c1cc(C)cc([N+](=O)[O-])c1O)c1ccccc1	0	0	0	0	0	0
CCCCCc1c(-c2ccc(OC)cc2)ncn1CCc1ccccc1OC	-	-94	15µM	13µM	-	0
Cc1ccccc1CC1(CO)CCCN(C(=O)c2cccc(Cl)c2)C1 (stereo unspecified)	0	0	?	0	0	0
O=C(CCl)NC1CCCc2ccccc21 (stereo unspecified)	0	-98	18µM	15µM	0	0
